Experimental findings from ChEMBL document CHEMBL3988442, “University of Dundee, Small-Polar-MMV Screening Library” (2021) are described below.

The target in assay [1] is T1, Aspartate--tRNA(Asp/Asn) ligase (Mycobacterium tuberculosis (strain ATCC 25618 / H37Rv)) (UniProt P9WFW3). Note: in the data most compounds retested in dose-response had high values.
T1 sequence (whole entry): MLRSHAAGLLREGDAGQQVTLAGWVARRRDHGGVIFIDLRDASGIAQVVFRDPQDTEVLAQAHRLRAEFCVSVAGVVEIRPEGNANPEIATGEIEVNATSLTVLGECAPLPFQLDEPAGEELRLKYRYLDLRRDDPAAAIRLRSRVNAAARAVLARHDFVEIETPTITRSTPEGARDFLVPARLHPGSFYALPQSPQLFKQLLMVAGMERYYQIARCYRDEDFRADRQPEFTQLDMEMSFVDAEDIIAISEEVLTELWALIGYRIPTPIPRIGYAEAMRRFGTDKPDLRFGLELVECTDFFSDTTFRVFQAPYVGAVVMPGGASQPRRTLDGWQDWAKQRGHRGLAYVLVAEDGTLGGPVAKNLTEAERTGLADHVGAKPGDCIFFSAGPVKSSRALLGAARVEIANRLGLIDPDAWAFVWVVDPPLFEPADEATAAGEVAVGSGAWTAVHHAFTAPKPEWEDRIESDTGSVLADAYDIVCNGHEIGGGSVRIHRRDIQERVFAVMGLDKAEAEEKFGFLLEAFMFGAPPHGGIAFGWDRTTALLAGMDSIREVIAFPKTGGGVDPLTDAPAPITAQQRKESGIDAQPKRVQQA
Briefly: Assay for Asp RNA synthetase-1 from Mycobacterium tuberculosis. The format is functional. Further details: scale not given: direction of the effect not stated beside the values. Particulars: 30 µM.

For assay [2], the target named is Shiga toxin 2 (Escherichia coli O157:H7) (UniProt P09385+P09386). Briefly: E. coli 0.157:H7 Shiga Toxin SOP - stx2 screening assay. Further details: scale not given: direction of the effect not stated beside the values. Particulars: 30 µM. It is filed as functional.

Each structure is given as a SMILES string.

Turning to `Cc1nc(C)n(C2CCCN(C(=O)c3sccc3C3CC3)C2)n1` (configuration not stated), the Percent Effect in assay [1] was -3.11%; in assay [2], 10.4%.
Taken in the same sequence, the figures for `O=S(=O)(c1ccccc1Cl)N1CCc2nc(C3CCNCC3)ncc2C1` were -6.28% and -9.83%.
For `O=C(CCc1ccccc1F)NS(=O)(=O)c1ccc2c(c1)OCCCO2`, in that order: 2.29% and -13.9%.
Taken in the same sequence, the figures for `O=C(c1cccnc1)N1CC[C@H](OCC2CC2)[C@@H]1Cc1cccnc1` were 3.76% and -13.7%.
As to `COc1ccnc(N2CCN(C(=O)c3cnn(C)c3C3CC3)CC2)n1`, the Percent Effect is -3.2% in assay [1] and 11.7% in assay [2].
Taken in the same sequence, the figures for `CN(C)C(=O)c1cccc(NC(=O)N(CCO)Cc2ccsc2)c1` were -4.93% and -18.5%.
Taken in the same sequence, the figures for `COCCN1C(=O)CCC12CCN(C(=O)NC(C)C)CC2` were -3.16% and 6%.
For `COCC(=O)N1CCC(c2nc3ccc(-c4ccccc4)cn3n2)CC1`, in that order: -2.8% and -19.6%.
Take `O=C1COc2c(cccc2C(=O)N2CCCCC2Cn2cccn2)N1` (configuration not stated): the Percent Effect was -0.721% in assay [1] and 27.1% in assay [2].
Taken in the same sequence, the figures for `CN1CCC/C1=N\S(=O)(=O)c1ccc(NC(=O)CCc2cccs2)cc1` were 1.3% and -144%.
For `CC(CN1CCC2(CC1)c1nc[nH]c1CCN2S(C)(=O)=O)C(F)(F)F` (configuration not stated), in that order: 2.76% and 4.49%.
For the compound `N#Cc1c(F)cccc1N1CCN(S(=O)(=O)c2cccs2)CC1`, the Percent Effect in assay [1] was 4.83%; in assay [2], -12.3%.
Taken in the same sequence, the figures for `CCOCCC(=O)N1CCCC(c2ncc[nH]2)C1` (configuration not stated) were -0.374% and -22.5%.
Taken in the same sequence, the figures for `COCc1nc(CNC2CCSCC2)no1` were -4% and 9.42%.
For `Cc1noc(C2CCN(C(=O)CCNS(C)(=O)=O)CC2)n1`, in that order: -0.989% and -13.5%.
For the compound `CCN(CC)C(=O)CCNC(=O)N1CCC(c2ccccc2)C1` (configuration not stated), the Percent Effect in assay [1] is -1.42%; in assay [2], -20.3%.
Taken in the same sequence, the figures for `CN(Cc1cncnc1)Cc1cn2c(n1)CN(C1CCOC1)CC2` (configuration not stated) were 7.69% and -15.6%.
For `CCc1nccn1C1CCCN(C(=O)Cc2cn3ccccc3n2)C1` (configuration not stated), in that order: 0.0146% and -20.4%.
For `Cc1cnn(CC2CCN(CC(O)COc3ccc(F)cc3)CC2)c1` (configuration not stated), in that order: 1.99% and -53%.
Regarding `CCn1cnnc1C1CCN(C(=O)c2ccc(C(=O)OC)s2)CC1`, the Percent Effect was -7.04% in assay [1] and 7.28% in assay [2].
Take `Cc1ccc(-c2nc(CN3CCC(C(=O)N(C)C)CC3)cs2)o1`: the Percent Effect in assay [1] was 4.21%; in assay [2] it was -24.2%.
Taken in the same sequence, the figures for `Cc1ccc(CN2CCc3ncnc(C4CCOC4)c3CC2)s1` (configuration not stated) were 1.05% and -15.3%.
For `Cc1sc(NC(=O)CN(C)S(C)(=O)=O)c(C#N)c1C`, the Percent Effect is 1.76% in assay [1] and -4.6% in assay [2].
Consider `COc1ccc(OCCc2sc(C3(O)CCCNCC3)nc2C)cc1` (configuration not stated), for which the Percent Effect in assay [1] was -5.55%; in assay [2] it was -52%.
For `CN(Cc1ccc(F)cc1)C(=O)Cn1nc(-c2ccc(F)cc2)oc1=O`, in that order: 5.72% and -25.7%.
As for `O=c1nc(SCc2cccnc2)c2c(n1CCO)CCC2`, the Percent Effect was -12% in assay [1] and 13.4% in assay [2].
Taken in the same sequence, the figures for `CCn1cc(NC(=O)C2CCN(CC(=O)N3CCOCC3)CC2)cn1` were -3.23% and 21.6%.
For `N#Cc1cccc(SCCS(N)(=O)=O)c1`, in that order: 0.306% and -7.47%.
For `CS(=O)(=O)NCc1cnc2n1CCN(Cc1ccsc1)CC2`, in that order: -2.39% and -23.6%.
Regarding `CC(C)CNC(=O)NC(=O)CNc1ccccc1SCC(C)C#N` (configuration not stated), the results for the Percent Effect in assay [1] and in assay [2] were -5.03% and 4.99%, respectively.
Taken in the same sequence, the figures for `CC(O)CN1CCN(C(=O)c2cn(-c3ccccc3Cl)nn2)CC1` (configuration not stated) were 3.29% and -10.2%.
For `Cn1cc(-c2cnc(N3CCOCC3)nc2)cc1C(=O)O`, in that order: -4.12% and 9.97%.
Regarding `COCCN1CCN(Cc2cccc(OCC(N)=O)c2)CC1C` (configuration not stated), the Percent Effect in assay [1] was -6.54%; in assay [2], -6.57%.
Taken in the same sequence, the figures for `Cc1c(C2CCCN(C(=O)C3CC3)C2)n2c(nc1=O)CCC2` (configuration not stated) were -0.253% and 10.2%.
Taken in the same sequence, the figures for `CN1CCN(C2CCN(CCOc3ccc(F)cc3)CC2)C1=O` were -2.61% and -5.38%.
Regarding `Cc1ncc(-c2ccnc(N3CCN(C)CC3)n2)c(-c2cccnc2)n1`, the Percent Effect is 4.45% in assay [1] and -20.4% in assay [2].
Taken in the same sequence, the figures for `Cc1ccc(C(=O)Nc2cn[nH]c2)cn1` were 1.01% and 15.1%.
Taken in the same sequence, the figures for `CNC(=O)c1nc2c(s1)CCN(C(=O)Cc1ccc(OC)cc1)CC2` were 0.107% and -7.44%.
Turning to `COc1cccc(CNC(=O)CN2CCCCC2Cn2cccn2)c1` (configuration not stated), the Percent Effect in assay [1] was found to be 0.922%; in assay [2], 20.3%.
Taken in the same sequence, the figures for `CCO[C@@H]1CC[C@H]2[C@H]1OCCN2C(=O)C1CCOCC1` were -5.84% and 8.02%.
`CCS(=O)(=O)N1CCC2(CC1)CN(Cc1ccccn1)C(=O)CO2`: the Percent Effect was 0.198% in assay [1] and -10.6% in assay [2].
`Cc1cc(C)n(-c2cncc(NCCNC(=O)C(C)C)n2)n1`: the results for the Percent Effect in assay [1] and in assay [2] were 8.76% and 2.01%, respectively.
Taken in the same sequence, the figures for `O=C(NCCN1CCOCC1)c1n[nH]c(=O)c2ccccc12` were -2% and -29.3%.
For `Cc1csc(CN2CC[C@H]3C[C@H](c4nnc(C)[nH]4)O[C@@H]3C2)n1`, in that order: 1.94% and 0.515%.
Taken in the same sequence, the figures for `c1cnn(-c2ccc(CN3CCOC(Cn4cncn4)C3)cc2)c1` (configuration not stated) were 4.05% and 9.62%.
With `Cc1cc(CN2CCCC2c2noc(C)n2)no1` (configuration not stated), the Percent Effect was -5.01% in assay [1] and -5.29% in assay [2].
